For 40 compounds, outcome results are on record in PubChem BioAssay (Tox21).

The source made the active and inactive calls. The call rests on the fitted dose curve; in most records, active means well fitted curve in the direction sought with a large enough effect in the repeat runs; inconclusive means weak or mixed curves; inactive means flat fitted curve, though single readings scatter.

This test can be described thus: qHTS assay to test for compound auto fluorescence at 535 nm (green) in HepG2 cells (AID 720675). Particulars: green autofluorescence 485/535 nm, 1 h; series mostly up to 91.3 µM. From the text: National Center for Advancing Translational Sciences [NCATS]
NIH Chemical Genomics Center [NCGC]
U.S. Environmental Protection Agency [EPA]
National Institutes of Environmental Health Sciences [NIEHS]
National Toxicology Program [NTP]
U.S. Food and Drug Administration [FDA]
Compound auto fluorescence often interferes with screening of the compound library against various biological targets and signaling pathways. Some of these compounds may have fluorophoric properties. Such properties may interfere with the assay outputs resulting in false positives and/or negatives. To decrease such complications and ensure the compound activities are relevant in terms of biological response, the Tox21 10K compound library was screened for auto fluorescence.
From the fluorophores used as reporter signals in our screening assays, the auto fluorescence equivalencies of compounds against three fluorophores have been evaluated: Triamterene, Fluorescein and Rose Bengal sodium for blue, green and red fluorescence, respectively. The fluorescence intensities were measured using Excitation/Emission wavelengths at 405/460nm, 485/535nm and 540/590nm for blue, green and red labels, respectively. This assay includes the green fluorescence data.
Tox21 Assay Protocol Summary:
2,000 HepG2 cells in 5 uL of culture medium (MEM containing 10% FBS) per well were dispensed into black wall/clear bottom 1536-well plates using a Multidrop Combi Dispenser (ThermoFisher Scientific, Waltham, MA). The assay plates were incubated overnight at 37 C to allow cell attachment to the well bottom, followed by the transfer of 23 nL compound or DMSO vehicle by a pintool work station (Kalypsys , San Diego, CA). After the assay plates were incubated for 1 hr at 37 C and 5% CO2, fluorescence intensities in the assay plates were measured by an Envision (PerkinElmer, Shelton, CT) plate reader using three labels for measuring blue, green and red fluorescence at […] 460, 535 and 590 nm respectively.
In general terms: In qHTS, concentration-response curves come from the screen itself.
With `CC(=O)C=C(C)C`, the compound was called inactive.
Consider `CCNc1nc(NC(C)C)nc(SC)n1`, for which the compound was called inactive.
Regarding `O=C(NC(=O)c1c(F)cccc1F)Nc1cc(Cl)c(OC(F)(F)C(F)C(F)(F)F)cc1Cl` (stereo not given), the call was inactive.
The same measure for `OC(O)C(Cl)(Cl)Cl`: “inactive”; for `Nc1ccccc1C(=O)O`: “inactive”.
Under `C[C@]12CC[C@H]3[C@@H](CC[C@@]45O[C@@H]4C(O)=C(C#N)C[C@]35C)[C@@H]1CC[C@@H]2O` stands “inactive”.
Under `CC(C)OC(=O)Nc1ccccc1` stands “inactive”; under `Clc1ccccc1Cl`, “inactive”.
Consider `Cc1cccc([N+](=O)[O-])c1`, for which the call was inactive.
In the case of `CCOP(=S)(OCC)Oc1cnc2ccccc2n1`, the call was inactive.
The same measure for `O=NN1CCCCCCC1`: “inactive”; for `C=C(C)CCl`: “inactive”; for `CCCC1COC(Cn2cncn2)(c2ccc(Cl)cc2Cl)O1` (stereo not given): “inactive”.
As to `CC(Oc1ccc(Cl)cc1Cl)C(=O)O` (stereo not given), the call was inactive.
As for `CC(C)=C[C@@H]1[C@@H](C(=O)OCc2coc(Cc3ccccc3)c2)C1(C)C`, the call was inactive.
Turning to `CCC12COCN1COC2`, the outcome was inactive.
The same measure for `COc1ccc2c3c1O[C@H]1[C@@H](O)C=C[C@H]4[C@@H](C2)N(C)CC[C@@]341`: “inactive”; for `C#CCN(C)[C@H](C)Cc1ccccc1`: “inactive”.
As for `c1ccc2c(c1)oc1ccccc12`, the result was inactive.
As to `CC1OC(C)OC(C)O1` (stereo not given), the compound was called inactive.
For the compound `c1cc2c3c(cccc3c1)CC2`, the call was inactive.
For `CC(C)C#N`, the compound was classed as inactive.
The same measure for `CC(C)N1C(=O)c2ccccc2NS1(=O)=O`: “inactive”; for `CN=C=S`: “inactive”.
Take `CC(NC(C)(C)C)C(=O)c1cccc(Cl)c1` (stereo not given): the compound was classed as inactive.
On to `O=c1n(Cl)c(=O)n(Cl)c(=O)n1Cl`, for which the compound was called inactive.
On to `CCc1cccc(C)c1N(C(=O)CCl)C(C)COC` (stereo not given), for which the call was inactive.
For the compound `CCOC(=O)c1ccccc1C(=O)OCC`, the compound was classed as inactive.
The same measure for `Nc1ccc(Oc2ccc(N)cc2)cc1`: “inactive”.
`CCOP(=S)(OCC)SCCSCC`: the outcome was inactive.
For the compound `CCC[N+](=O)[O-]`, the compound was called inactive.
Under `ClCCBr` stands “inactive”; under `NCCc1ccc(O)cc1`, “inactive”.
The same measure for `CN(C)[C@@H]1C(=O)C(C(N)=O)=C(O)[C@@]2(O)C(=O)C3=C(O)c4c(O)cccc4[C@@](C)(O)[C@H]3C[C@@H]12`: “inactive”; for `C=CC(N)=O`: “inactive”.
Under `Clc1ccc(Cl)cc1` stands “inactive”.
Turning to `c1ccc2c(c1)Oc1ccccc1O2`, the compound was classed as inactive.
For `Nc1c(Cl)c(Cl)nc(C(=O)O)c1Cl`, the compound was classed as inactive.
The same measure for `CC(C#N)CCC#N` (stereo not given): “inactive”; for `O=Cc1cccc(Oc2ccccc2)c1`: “inactive”.
